Holding throughout (experiment): NCI-60 one-dose screen, 48 h (100 = growth as untreated, 0 = no growth, -100 = all killed)
What all share (details): 10 µM unless noted

For test [1], the system named is SK-MEL-2 melanoma.
Test [2] relates to EKVX NSCLC.
In test [3] the test system is SN12C renal.
Test [4] has as its system UO-31 renal.
The subject of test [5] is TK-10 renal.
Test [6] has as its system ACHN renal.
In test [7] the test system is CAKI-1 renal.
For test [8], the system named is A498 renal.
In test [9] the test system is CCRF-CEM leukemia.
For test [10], the system named is MOLT-4 leukemia.

Structures are written as SMILES. Compounds without any hit were thinned out: in the full panel of roughly 83,000, 20% have a hit.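 Method: cells in 96-well plates; compound added at one concentration; 48 h incubation; percent growth measured; values under 10 scored active.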 A number with no mark means an inactive call. The source made the active and inactive calls.

`CN1CCN(Cc2ccc(NC(=O)c3cncc(C#Cc4cnc(N)c5ncccc45)c3)cc2C(F)(F)F)CC1`: the growth in test [1] is -77.3% (active); in [2], 33.3%; in test [3], -33.2% (active); in [4], -92.3% (active); in test [5] it was -63.8% (active); in test [6] it was -75.6% (active). Besides, the growth was -23.9% (active) in [7], -27% (active) in test [8], 19.3% in test [9] and 14.5% in test [10].

For the molecule `O=C(Oc1ccc(CCl)cc1)c1ccccc1`, the growth in test [1] is -71.4% (active); in [2], -100% (active); in test [3], -84.8% (active); in test [4], -92.6% (active); in [5], -96.3% (active); in test [6], -92.1% (active). Besides, the growth in [7] was -96.3% (active); in [8] it was -87.4% (active); in [9], -48.6% (active); in test [10] it was -49.7% (active).

`Cn1c(=O)c2[nH]c(SCC(=O)Nc3ccc(C(=O)/C=C/c4ccccc4Cl)cc3)nc2n(C)c1=O`: the growth in test [1] was 126%; in [2], 87.9%; in test [3], 97.7%; in [4] it was 92.7%; in test [5], 104%; in test [6] it was 99%. The growth is 98.1% in test [7], 85.6% in test [8], 79.5% in test [9] and 87.4% in test [10].

For the molecule `O=C(O)c1ccc(-c2ccc(/C=N/Nc3nc(Nc4ccccc4)nc(N4CCCCC4)n3)o2)cc1`, the growth in test [1] was 68.5%; in test [2], 78.8%; in test [3], 66.8%; in test [4], 44.4%; in [5] it was 41.8%; in [6] it was 73.3%. Further, the growth in test [7] is -5.95% (active); in test [8], 72.8%; in [9], 62.8%; in test [10], 79.9%.

Take `CN(C)CCCNC(=O)c1cncnc1Nc1ccc(OCc2cccc(F)c2)c(Cl)c1`: the growth is -35.7% (active) in [1]; 62.8% in test [2]; 28.7% in test [3]; -4.99% (active) in test [4]; -71.7% (active) in [5]; -36.8% (active) in test [6]. Also, the growth is -19.3% (active) in [7], -8.81% (active) in [8], -34.2% (active) in test [9] and -40.9% (active) in test [10].

With `CC(C)(C)n1cc(-c2ccnc(NCCCNS(=O)(=O)c3cccc4ccccc34)c2)c(-c2cccc(F)c2)n1`, the growth in test [1] was 107%; in [2], 68.6%; in test [3], 73.3%; in test [4] it was 65.9%; in [5], 97%; in [6], 91.5%. Further, the growth in [7] was 94.3%; in test [8] it was 29.2%; in [9], 56.9%; in test [10], 57.9%.

As for `Cc1ccc(N2C(=O)CCC2=O)cc1`, the growth was 84.8% in test [1]; 95.1% in [2]; 95.3% in [3]; 97.9% in test [4]; 89.9% in test [5]; 103% in test [6]. Moreover, the growth in [7] is 96.9%; in [8], 82.3%; in test [9], 108%; in test [10], 101%.

As for `O=C(/C=C/c1cccc(Cl)c1Cl)Nc1ncc(Cc2ccccc2Cl)s1`, the growth was 44.7% in test [1]; 55.7% in test [2]; 56.9% in test [3]; 44.6% in test [4]; 84.2% in test [5]; 46.4% in [6]. Moreover, the growth in test [7] is 48%; in [8] it was 39.6%; in [9], 21.5%; in test [10], 50.6%.

For `Cc1ccc(S(=O)(=O)c2nc(-c3ccccc3)oc2Sc2nc3ccccc3s2)cc1`, the growth in test [1] was 88.6%; in [2], 97.1%; in test [3], 61.4%; in [4], 64.3%; in [5] it was 111%; in test [6], 96.8%. Moreover, the growth in test [7] is 91.5%; in [8], 80.4%; in test [9], 23.6%; in test [10] it was 12.3%.

Take `COc1ccc(/C(C)=C(\c2ccc(Cl)cc2)c2ccc(OCCN3CCCCC3)cc2)cc1`: the growth in test [1] is 56.2%; in test [2], 69.1%; in test [3] it was 69.2%; in test [4], 48.1%; in test [5], 95.7%; in test [6], 77.3%. For the same molecule, the growth is 37.2% in test [7], 86.8% in test [8], 37.5% in [9] and 41.6% in [10].

Turning to `CCN1C(=O)N(CC)C2C1NN=c1s/c(=C3\C(=O)N(CC(C)C)c4ccccc43)c(=O)n12` (stereo not given), the growth was 56% in test [1]; 53.7% in test [2]; 27.5% in test [3]; 32.1% in test [4]; 70.2% in [5]; 31% in [6]. The growth is 31.6% in [7], 9.64% (active) in test [8], 11.6% in [9] and 19.6% in test [10].

As to `CNC(=O)c1cc(Oc2cccc3nc(NC(=O)Nc4cc(C(F)(F)F)ccc4Cl)ccc23)ccn1`, the growth in test [1] was 119%; in test [2], 99.5%; in [3] it was 93.5%; in test [4], 105%; in [5] it was 111%; in test [6], 101%. In addition, the growth is 85.8% in test [7], 109% in [8], 80.8% in test [9] and 89.5% in [10].

For the molecule `CN1CCN(c2ccc3nc4c(nc3c2C(F)(F)F)C(=O)c2ncccc2C4=O)CC1`, the growth in test [1] was -34.5% (active); in [2], 5.13% (active); in test [3] it was -95.4% (active); in test [4] it was -19.1% (active); in [5], 80.3%; in test [6], -44.2% (active). In addition, the growth in [7] is 33.1%; in test [8] it was -21.1% (active); in test [9] it was 5.71% (active); in [10], -36.4% (active).

The record behind these values is PubChem BioAssay (NCI).
